Results as given in PubChem BioAssay (NCATS).
Records with an inconclusive call do not appear. The source made the active and inactive calls. Calls come from the whole dose curve. Numbered stars: 1 amine (or outer) side, 2 acyl side, 3 side chain; on linkers, the order of the positions; unused ones are H or OH. Bridge positions count the residues as written; N and C are the ends. Square brackets hold non-standard residues; d marks the D form. Peptide text beside a SMILES is read from it. I, II: the chains in the order shown. Actinocin(9to1) = Cc1c2oc3c(C)ccc(C(=O)[*:1])c3nc-2c(C(=O)[*:2])c(N)c1=O; NMeV = CN[C@H](C(=O)O)C(C)C; Sar = CNCC(=O)O

assay: VSVG counterscreen qHTS to identify inhibitors of SARS-CoV-2 cell entry (AID 1645847); settings: VSV-G pseudotyped particle entry, luciferase; series mostly up to 57.2 µM; activity change, negative = inhibition: at the top concentration; note: nearly all actives have a fitted effect of over 65% in size
Summary of the method: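 Counterscreen using VSV-G (not spike) pseudotyped MLV particles on ACE2-expressing Expi293F cells after 1 h compound preincubation; infection ran 48 h at 37 °C. Data normalized to VSV-G PP and bald-PP wells.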
% is set by controls: 0 for no effect and ±100 for the full control effect; potency is the fitted concentration of half-maximal effect.

Structure (SMILES) | Potency | activity change, negative = inhibition
Cc1c2oc3c(C)ccc(C(=O)N[C@@H]4C(=O)N[C@H](C(C)C)C(=O)N5CCC[C@H]5C(=O)N(C)CC(=O)N(C)[C@@H](C(C)C)C(=O)O[C@@H]4C)c3nc-2c(C(=O)N[C@@H]2C(=O)N[C@H](C(C)C)C(=O)N3CCC[C@H]3C(=O)N(C)CC(=O)N(C)[C@@H](C(C)C)C(=O)O[C@@H]2C)c(N)c1=O (I: T[dV]P[Sar][NMeV] / II: T[dV]P[Sar][NMeV]; ester I:1-I:C, II:1-II:C; linker I:N-II:N via Actinocin(9to1)) | 0.0429 µM (active) | –
CC[C@]1(O)C[C@@H]2CN(CCc3c([nH]c4ccccc34)[C@@](C(=O)OC)(c3cc4c(cc3OC)N(C)[C@H]3[C@@](O)(C(=O)OC)[C@H](OC(C)=O)[C@]5(CC)C=CCN6CC[C@]43[C@@H]65)C2)C1 | 0.0341 µM (active) | –
N[C@@H](Cc1ccc(N(CCCl)CCCl)cc1)C(=O)O | 0.152 µM (active) | –
COC(=O)Nc1nc2ccc(C(=O)c3ccccc3)cc2[nH]1 | 1.52 µM (active) | –
C=C(CC)C(=O)c1ccc(OCC(=O)O)c(Cl)c1Cl | 1.92 µM (active) | –
CCC1=C[C@@H]2CN(C1)Cc1c([nH]c3ccccc13)[C@@](C(=O)OC)(c1cc3c(cc1OC)N(C)[C@H]1[C@@](O)(C(=O)OC)[C@H](OC(C)=O)[C@]4(CC)C=CCN5CC[C@]31[C@@H]54)C2 | 1.67 µM (active) | –
CN(C)C(=O)C(CCN1CCC(O)(c2ccc(Cl)cc2)CC1)(c1ccccc1)c1ccccc1 | 24.1 µM (active) | –
Nc1ncn([C@@H]2O[C@H](CO)[C@@H](O)[C@H]2O)c(=O)n1 | 19.2 µM (active) | –
O=C(O)c1ccc(-n2nc(-c3ccccc3O)nc2-c2ccccc2O)cc1 | 24.1 µM (active) | –
CCCCNc1ccc(C(=O)OCCOCCOCCOCCOCCOCCOCCOCCOCCOC)cc1 | 21.5 µM (active) | –
COC(c1ccccc1)(c1ccccc1)[C@H](Oc1nc(C)cc(C)n1)C(=O)O | – | -5.44% (inactive)
CNCCC(Oc1ccc(C(F)(F)F)cc1)c1ccccc1 (stereo not given) | 0.121 µM (active) | –
CC(CN(C)C)CN1c2ccccc2CCc2ccccc21 (stereo not given) | 1.92 µM (active) | –
O=C1C(=O)c2ccccc2C(O)=C1C1CCC(c2ccc(Cl)cc2)CC1 (stereo not given) | 9.61 µM (active) | –
CCc1c2c(nc3ccc(OC(=O)N4CCC(N5CCCCC5)CC4)cc13)-c1cc3c(c(=O)n1C2)COC(=O)[C@]3(O)CC | 0.171 µM (active) | –
COc1cccc2c1C(=O)c1c(O)c3c(c(O)c1C2=O)C[C@@](O)(C(=O)CO)C[C@@H]3O[C@H]1C[C@H](N)[C@H](O)[C@H](C)O1 | 0.152 µM (active) | –
COc1c(C)c2c(c(O)c1C/C=C(\C)CCC(=O)OCCN1CCOCC1)C(=O)OC2 | 0.429 µM (active) | –
OCCN1C[C@H](O)[C@@H](O)[C@H](O)[C@H]1CO | 4.29 µM (active) | –
CC(C)(C)C(=O)OCOP(=O)(COCCn1cnc2c(N)ncnc21)OCOC(=O)C(C)(C)C | 0.0152 µM (active) | –
CC[C@]1(O)C[C@H]2CN(CCc3c([nH]c4ccccc34)[C@@](C(=O)OC)(c3cc4c(cc3OC)N(C=O)[C@H]3[C@@](O)(C(=O)OC)[C@H](OC(C)=O)[C@]5(CC)C=CCN6CC[C@]43[C@@H]65)C2)C1 | 0.0171 µM (active) | –
Cc1nc(Nc2ncc(C(=O)Nc3c(C)cccc3Cl)s2)cc(N2CCN(CCO)CC2)n1 | 3.83 µM (active) | –
Nc1ccn([C@@H]2O[C@H](CO)[C@@H](O)C2(F)F)c(=O)n1 | 0.304 µM (active) | –
O=C1CCc2ccc(OCCCCN3CCN(c4cccc(Cl)c4Cl)CC3)cc2N1 | 13.6 µM (active) | –
CN(C)CCCN1c2ccccc2Sc2ccc(Cl)cc21 | 17.1 µM (active) | –
COc1c(C)c2c(c(O)c1C/C=C(\C)CCC(=O)O)C(=O)OC2 | 0.482 µM (active) | –
CN1CCC(=C2c3ccccc3C=Cc3ccccc32)CC1 | 0.192 µM (active) | –
COC(=O)Nc1nc2ccc(C(=O)c3cccs3)cc2[nH]1 | 0.152 µM (active) | –
COC(=O)C1=C(C)NC(C)=C(C(=O)OCC(C)C)C1c1ccccc1[N+](=O)[O-] (stereo not given) | 5.41 µM (active) | –
CC(=O)[C@]1(O)Cc2c(O)c3c(c(O)c2[C@@H](O[C@H]2C[C@H](N)[C@H](O)[C@H](C)O2)C1)C(=O)c1ccccc1C3=O | 0.0857 µM (active) | –
Cc1cn([C@H]2C[C@H](N=[N+]=[N-])[C@@H](CO)O2)c(=O)[nH]c1=O | 0.429 µM (active) | –
